Reference: the supplement of paper PMC8728848
The sample as a whole holds a higher share of the strongest signals than the screen did.

What was measured:
Experiment in all cases: glycan array binding signal (z-score within array); higher = stronger binding
Details in all cases: glycan notation: IUPAC condensed, linker removed
[1] = target: Gal(b1-4)GlcNAc(b1-3)Gal(b1-4)[Fuc(a1-3)]GlcNAc(b1-3)Gal(b1-4)[Fuc(a1-3)]GlcNAc
Summary of the method: (§1)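 From the Consortium for Functional Glycomics database, 3228 arrays were curated, keeping only those whose protein sequence was available. Binding is given as a within-array Z-score averaged across arrays sharing a protein sequence and across linkers. Negative Z-scores can be read as non-binding.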

[2] = target: Gal(b1-4)GlcNAc(b1-3)[Fuc(a1-3)GlcNAc(b1-6)]Gal(b1-4)Glc
Summary of the method: as §1

[3] = target: Gal3S(b1-4)GlcNAc
Summary of the method: as §1

[4] = target: GalNAc(a1-3)GalNAc(b1-3)Gal(a1-4)Gal(b1-4)Glc
Summary of the method: as §1

[5] = target: GalNAc(b1-3)Gal(a1-4)Gal(b1-4)GlcNAc
Summary of the method: as §1

[6] = target: GlcNAc(b1-2)Man(a1-3)[GlcNAc(b1-4)][GlcNAc(b1-2)Man(a1-6)]Man(b1-4)GlcNAc(b1-4)[Fuc(a1-6)]GlcNAc
Summary of the method: as §1

[7] = target: GlcNAc(b1-2)[GlcNAc(b1-4)]Man(a1-3)[GlcNAc(b1-4)][GlcNAc(b1-2)Man(a1-6)]Man(b1-4)GlcNAc(b1-4)GlcNAc
Summary of the method: as §1

[8] = target: GlcNAc(b1-3)Gal(b1-4)GlcNAc(b1-3)[GlcNAc(b1-3)Gal(b1-4)GlcNAc(b1-3)]GalNAc
Summary of the method: as §1

[9] = target: GlcNAc(b1-3)GalNAc
Summary of the method: as §1

[10] = target: GlcNAc(b1-4)GlcNAc(b1-4)GlcNAc(b1-4)GlcNAc(b1-4)GlcNAc
Summary of the method: as §1

[11] = target: Man(a1-3)[Man(a1-6)]Man
Summary of the method: as §1

[12] = target: Neu5Ac(a2-3)Gal
Summary of the method: as §1

[13] = target: Neu5Ac(a2-3)Gal(b1-3)GalNAc(b1-3)Gal(a1-4)Gal(b1-4)Glc
Summary of the method: as §1

[14] = target: Neu5Ac(a2-3)Gal(b1-3)GlcNAc(b1-2)Man(a1-3)[GlcNAc(b1-4)][Neu5Ac(a2-3)Gal(b1-3)GlcNAc(b1-2)Man(a1-6)]Man(b1-4)GlcNAc(b1-4)GlcNAc
Summary of the method: as §1

[15] = target: Neu5Ac(a2-3)Gal(b1-3)[Fuc(a1-4)]GlcNAc
Summary of the method: as §1

[16] = target: Neu5Ac(a2-3)Gal(b1-4)GlcNAc(b1-3)Gal(b1-4)GlcNAc
Summary of the method: as §1

[17] = target: Neu5Ac(a2-3)Gal(b1-4)GlcNAc(b1-3)Gal(b1-4)GlcNAc(b1-3)Gal(b1-4)GlcNAc
Summary of the method: as §1

[18] = target: Neu5Ac(a2-3)Gal(b1-4)GlcNAc(b1-3)Gal(b1-4)GlcNAc(b1-3)GalNAc
Summary of the method: as §1

[19] = target: Neu5Ac(a2-3)Gal(b1-4)[Fuc(a1-3)]GlcNAc(b1-6)[Neu5Ac(a2-3)Gal(b1-3)]GalNAc
Summary of the method: as §1

[20] = target: Neu5Ac(a2-6)Gal(b1-4)Glc
Summary of the method: as §1

[21] = target: Neu5Ac(a2-6)Gal(b1-4)GlcNAc(b1-2)Man(a1-3)[GlcNAc(b1-4)][Neu5Ac(a2-6)Gal(b1-4)GlcNAc(b1-2)Man(a1-6)]Man(b1-4)GlcNAc(b1-4)GlcNAc
Summary of the method: as §1

[22] = target: Neu5Ac(a2-6)Gal(b1-4)GlcNAc(b1-2)Man(a1-3)[Man(a1-6)]Man(b1-4)GlcNAc(b1-4)GlcNAc
Summary of the method: as §1

[23] = target: Neu5Ac(a2-6)Gal(b1-4)GlcNAc(b1-6)[Gal(b1-3)]GalNAc
Summary of the method: as §1

[24] = target: Neu5Ac(a2-8)Neu5Ac(a2-3)Gal(b1-3)GalNAc(b1-4)[Neu5Ac(a2-3)]Gal(b1-4)Glc
Summary of the method: as §1

[25] = target: Neu5Ac(a2-8)Neu5Ac(a2-3)Gal(b1-4)GlcNAc
Summary of the method: as §1

[26] = target: Neu5Gc(a2-3)Gal(b1-4)GlcNAc
Summary of the method: as §1

[27] = target: Neu5Gc(a2-3)Gal(b1-4)GlcNAc(b1-3)Gal(b1-4)GlcNAc(b1-2)Man(a1-3)[Neu5Gc(a2-3)Gal(b1-4)GlcNAc(b1-3)Gal(b1-4)GlcNAc(b1-2)Man(a1-6)]Man(b1-4)GlcNAc(b1-4)GlcNAc
Summary of the method: as §1

[28] = target: Neu5Gc(b2-6)Gal(b1-4)GlcNAc
Summary of the method: as §1

B1: PX9961V-pdi-562-26-562 (Parabacteroides distasonis) (protein)
chain: EIFSEITTDNYYQNSNNIYAALVNNYAKAFSTGWSDARYFLQEVTADQLMIPTRGKHGYNGGEYVRLHEHKWTVEENFVYNGWAAPFQGIALCNNTLSDFENLDFSTFKLTEETKNEYIAELRALRVWNYMFLIDFFRHVPIVTDIEEVKAQSTPLEVFNFMESELLAILPDLPKNRGVSRFDQAGVASILVRLYLNAEKWIGISKYDECEQMAQAILDGKYGEYSIDPDYRGPFRSGINGYRSKENIMEFAIKKNYFEASWLYNMWMHYQDRYSLDNDWQGWNGGNLAPSRDLYGNLYQDKLGMPFEKFPDGDIRKKAFRVISNDGDYEGFFLMGTQYKFDYEKGYGFTDEVITGTEEYNGKPLVYVDQVGRFSEGETGLAKGSHVIYGEENTGYRLIKFPWLPQSKDLFQMNSIPEIRLAEIYYSLAECKYRSGDKIGAARLLDVVRKRYYKAEDWSKFSYESNISKLTDDEFVDELGREFIGERHRRIDLIRWNRFSEGAWWDKTPDATNQDVFPIPYRALNANPLLKQTTAGF
glycan array binding signal (z-score) [1]: -0.412
glycan array binding signal (z-score) [2]: -0.429
glycan array binding signal (z-score) [3]: -0.447
glycan array binding signal (z-score) [4]: -0.432
glycan array binding signal (z-score) [5]: -0.339
glycan array binding signal (z-score) [6]: -0.145
glycan array binding signal (z-score) [7]: -0.324
glycan array binding signal (z-score) [8]: -0.471
glycan array binding signal (z-score) [9]: -0.21
glycan array binding signal (z-score) [10]: 0.049
glycan array binding signal (z-score) [11]: -0.443
glycan array binding signal (z-score) [12]: -0.711
glycan array binding signal (z-score) [13]: -0.516
glycan array binding signal (z-score) [14]: 0.213
glycan array binding signal (z-score) [15]: -0.598
glycan array binding signal (z-score) [16]: -0.53
glycan array binding signal (z-score) [17]: -0.516
glycan array binding signal (z-score) [18]: -0.319
glycan array binding signal (z-score) [19]: 2.66
glycan array binding signal (z-score) [20]: -0.644
glycan array binding signal (z-score) [21]: -0.373
glycan array binding signal (z-score) [22]: -0.231
glycan array binding signal (z-score) [23]: -0.27
glycan array binding signal (z-score) [24]: -0.606
glycan array binding signal (z-score) [25]: -0.574
glycan array binding signal (z-score) [26]: 0.017
glycan array binding signal (z-score) [27]: -0.054
glycan array binding signal (z-score) [28]: -0.322
